Measured values from PubChem BioAssay AID624330 (Southern Research Specialized Biocontainment Screening …, 2012).
About 2,100 (0.62%) of roughly 340,000 compounds were called active.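 Rule for the calls: active = first-screen hits whose inhibition reached a set limit at any dose in the follow-up dose series; inconclusive = inhibition above the set first-screen limit but never retested; inactive = the rest.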 The list is a sample of the results. Measured potencies and affinities stand elsewhere.

What follows are molecules tested against Rac GTPase-activating protein 1 (Homo sapiens) (UniProt Q9H0H5) (assay: MgcRacGAP GTPase-activating activity inhibitors, confirmation, biochemical, ADP Hunter fluorescence, primary and confirmatory (AID 624330;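 note: fluorescence reports GDP produced by GAP-driven GTP hydrolysis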)). Conditions: MgcRacGAP-stimulated Rac1 GTP hydrolysis, at 30 µM, active compounds read high, GST-tagged Rac1 F28L mutant substrate.
Rac GTPase-activating protein 1 (Homo sapiens), sequence (Q9H0H5 whole entry, looked up): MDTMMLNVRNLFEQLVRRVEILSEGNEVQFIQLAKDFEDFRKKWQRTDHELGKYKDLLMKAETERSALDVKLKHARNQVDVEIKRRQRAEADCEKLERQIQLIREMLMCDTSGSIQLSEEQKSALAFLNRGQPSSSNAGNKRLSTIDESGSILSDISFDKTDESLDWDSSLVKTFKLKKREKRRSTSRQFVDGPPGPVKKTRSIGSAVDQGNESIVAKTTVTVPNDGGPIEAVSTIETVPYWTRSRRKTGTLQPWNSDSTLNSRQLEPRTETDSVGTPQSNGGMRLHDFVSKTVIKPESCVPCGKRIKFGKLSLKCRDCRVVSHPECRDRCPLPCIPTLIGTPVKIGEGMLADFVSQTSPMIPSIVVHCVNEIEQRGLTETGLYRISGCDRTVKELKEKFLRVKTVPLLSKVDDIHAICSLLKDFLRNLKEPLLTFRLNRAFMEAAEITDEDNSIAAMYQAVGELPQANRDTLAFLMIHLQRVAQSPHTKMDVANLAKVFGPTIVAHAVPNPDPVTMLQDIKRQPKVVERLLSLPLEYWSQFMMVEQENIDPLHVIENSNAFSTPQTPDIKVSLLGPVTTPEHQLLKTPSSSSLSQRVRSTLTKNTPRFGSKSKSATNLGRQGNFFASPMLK

inhibition, inactive:
CCOC(=O)N1CCC(N2CCN(S(=O)(=O)c3ccc(OC)cc3)CC2)CC1 20.1%
O=S(=O)(c1ccccc1)N1CCN(C2CCN(Cc3ccccc3)CC2)CC1 9.41%
COc1ccccc1N1CCN(C2CCN(S(=O)(=O)c3ccc(C)cc3)CC2)CC1 -5.5%
CCOC(=O)N1CCC(N2CCN(S(=O)(=O)c3ccc(C)cc3)CC2)CC1 22.2%
COc1ccccc1N1CCN(C2CCN(S(=O)(=O)c3ccc4ccccc4c3)CC2)CC1 4.9%
O=S(=O)(c1ccc(Cl)cc1)N1CCN(C2CCN(Cc3ccccc3)CC2)CC1 2.66%
COc1ccc(S(=O)(=O)N2CCN(C3CCN(Cc4ccccc4)CC3)CC2)cc1 8.39%
COc1ccc(S(=O)(=O)N2CCN(Cc3ccccc3)CC2)cc1 5.15%
O=c1c2ccccc2nnn1CSc1ccccc1F 8.16%
Cc1cccc(C(=O)NCC(=O)NC2CCC(C)CC2)c1 (configuration not stated) 3.71%
O=C(CSc1c2c(nc3ccccc13)CCC2)N1CCCC1 10.3%
Cc1ccn2cc(CCNC(=O)CC3CCCCC3)nc2c1 16%
O=C(c1cc(Cl)nc2ccccc12)N1CCCCC1 3.41%
CCN(CC)c1ccc(C(=O)Nc2cccc(F)c2)cc1 15.5%
CCN(CC)c1ccc(C(=O)NNC(=O)CCl)cc1 9.55%
Cc1ccc(-c2csc(NC(=O)c3ccccc3F)c2C(=O)O)cc1 5.32%
COc1cccc(COC(=O)c2cc(S(=O)(=O)N3CCCCC3)ccc2N2CCOCC2)c1OC -0.42%
COc1ccc(CCNC(=O)C(=O)NCCCN2CCOCC2)cc1 0.98%
O=S(=O)(Cc1ccccc1)NCCc1ccc(F)cc1 -2.46%
COc1ccc(CNS(=O)(=O)CCNCCc2ccccc2)cc1 6.36%
COc1ccc(CC(=O)NCCN2CCOCC2)cc1 -0.23%
O=C(Cc1ccc(F)cc1)NCCc1ccccc1 -3.3%
COc1ccc(CCNCc2ccc(OCc3ccccc3)cc2)cc1 -1.52%
O=C(c1ccc(Br)o1)N1CC=C(c2ccccc2)CC1 -9.29%
COCCCNC(=O)C1CCCN(S(C)(=O)=O)C1 (configuration not stated) 4.1%
N=c1c(S(=O)(=O)c2ccc(Br)cc2)cc2c(=O)n3ccccc3nc2n1C1CCCC1 3.79%
N#CCC(=O)Nn1c(=S)[nH]c2ccccc2c1=O 3.15%
CCSCCOC(=O)C1=C(C)NC(=O)NC1c1ccccc1 (configuration not stated) 2.5%
CCCCNC(=O)CNC(=S)N(Cc1cc(OC)c(OC)c(OC)c1)C1CCCC1 5.07%
COc1ccccc1N1CCN(CCCC(=O)c2ccc(F)cc2)CC1 8.13%
COc1ccc(C(=O)CN2CCN(c3ccc(F)cc3)CC2)cc1 11.7%
COc1ccccc1N1CCN(CCCCCCOc2ccc(F)cc2)CC1 7.05%
COc1ccccc1N1CCN(CCCCOc2ccc(F)cc2)CC1 4.56%
CCN(CC)S(=O)(=O)c1ccc(NC(=O)C(OC)c2ccccc2)cc1 (configuration not stated) 11.8%
C/C(=N\Nc1ccccn1)c1ccc(C#N)cc1 6.31%
Cc1nn(CC(=O)N2CCc3ccccc3C2)c(C)c1[N+](=O)[O-] 4.25%
Nc1ccc(-c2nc3cc(N)ccc3o2)cc1 17.5%
Nc1ccc(-c2nc3ccccc3o2)cc1 4.77%
COc1ccc(CC(=O)OCC(=O)NCc2ccc(Cl)cc2)cc1 -11.6%
COc1cccc(NC(=O)COC(=O)c2ccccc2C(=O)N2CCN(c3ccccc3)CC2)c1 -5.54%
Cc1ccccc1N(CC(=O)N1CCCC1)S(=O)(=O)c1ccc(Cl)cc1 5.47%
CCOc1ccc2nc(-c3ccccc3)nc(SCC(=O)Nc3ncc(C)s3)c2c1 -5.25%
O=C(COc1ccc2c3c(c(=O)oc2c1)CCC3)N1CCCC1 11.2%
CSc1ncccc1C(=O)NCC1CCCCC1 6.8%
CC(C)C(=O)Nc1ccc2c(c1)Cc1cc(NC(=O)C(C)C)ccc1-2 12.2%
COc1cc2c(cc1NC(=O)C(F)(F)F)-c1ccc(NC(=O)C(F)(F)F)cc1C2 4.33%
COc1cc(C(=O)N/N=C/c2ccc(OC(=O)c3ccccc3Cl)c(OC)c2)ccc1O 17.8%
COc1cccc(/C=N/NC(=O)CCc2ccccc2)c1 8.09%
Cc1ccc(/C=N\NC(=O)CC(=O)NCCc2ccccc2)cc1 -1.99%
COc1ccc(/C=N\NC(=O)CNC(=O)C(c2ccccc2)c2ccccc2)cc1[N+](=O)[O-] -25.7%
O=C(CNC(=O)C(c1ccccc1)c1ccccc1)N/N=C\c1cccc(O)c1 6.95%
CCOc1ccc(/C=N\NC(=O)CC(=O)NCCc2ccccc2)cc1 13%
COc1ccc(/C=N/NC(=O)CCc2ccccc2)cc1O 26.6%
COc1ccc(NC(=O)CCNC(=O)c2ccccc2Cl)cc1OC 9.17%
COCCN(C(=O)COC(=O)c1ccc(Br)o1)c1c(N)n(Cc2ccccc2)c(=O)[nH]c1=O 7.5%
O=c1[nH]c(CSc2ncccn2)nc2c1cnn2-c1ccccc1 9.39%
Fc1ccc(-n2cc(CNCCc3cccnc3)c(-c3ccccc3Cl)n2)cc1 5.92%
C=CC[C@@H](CC(=O)N(CCO)Cc1ccccc1)C(=O)N[C@H](COC(=O)[C@@H](CC=C)Cc1ccc(F)cc1)C(C)(C)C 4.96%
CC1(C)CC(=O)C(CC2C(=O)CC(C)(C)CC2=O)C(=O)C1 12.9%
COC(=O)c1cccnc1SCc1ccccc1 3.27%
CCOc1ncccc1C(=O)Nc1cccc(S(=O)(=O)N2CCOCC2)c1 3.19%
COC(=O)CCNC(=O)Cn1cnc2sc3c(c2c1=O)CCCC3 3.18%
